# Results reported in the supplement of paper PMC7380943.
# Tested on: CLZ3 (HCA2 human fibroblast dual HR-NHEJ reporter)
# Assay: NHEJ repair efficiency (GFP+ cells) relative to control (log10 fold); higher = more non-homologous end joining
# Details: 5 µM; doxycycline 0.5 ug/mL
# 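Also: compound given one day ahead of doxycycline, which switches on I-SceI endonuclease to cut the chromosomally integrated reporter and create DSBs.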
row,SMILES,NHEJ repair efficiency (log10)
1,COC(=O)C1=CO[C@@H](O[C@@H]2O[C@H](CO)[C@@H](O)[C@H](O)[C@H]2O)[C@H]2[C@@H]1[C@H](O)C[C@]2(C)OC(C)=O [8-O-Acetyl Shanzhiside Methyl Ester],-0.0953
2,NCCCC(=O)O [γ-Aminobutyric Acid],-0.0944
3,CC(C)(O)CCc1c(O)cc(O)c2c(=O)c(O)c(-c3ccc(O)cc3)oc12 [Noricaritin],-0.112
4,O=c1cc(-c2ccc(O)c(O)c2)oc2c([C@@H]3O[C@H](CO)[C@@H](O)[C@H](O)[C@H]3O)c(O)cc(O)c12 [Orientin],0.0454
5,O=c1c(O[C@@H]2O[C@H](CO)[C@H](O)[C@H](O)[C@H]2O)c(-c2ccc(O)c(O)c2)oc2cc(O)cc(O)c12 [Hyperoside],0.0115
6,CC(C)=CCC/C(C)=C/CC/C(C)=C/CC/C(C)=C/CC/C(C)=C/CC/C(C)=C/CC/C(C)=C/CC/C(C)=C/CC/C(C)=C/CO [Solanesol],-0.0479
7,CC1(C)OC(=O)C=C[C@]2(C)[C@H]3CC[C@@]4(C)[C@H](c5ccoc5)OC(=O)[C@H]5O[C@]54[C@]3(C)C(=O)C[C@@H]12 [Obacunone],-0.0357
8,COc1cc(C2Oc3cc([C@H]4Oc5cc(O)cc(O)c5C(=O)[C@@H]4O)ccc3OC2CO)ccc1O (some centres not stated) [Silybin (Silymarin)],0.131
9,C/C=C/C#CC#C[C@@H](O)[C@@H](/C=C/CCCO)O[C@@H]1O[C@H](CO)[C@@H](O)[C@H](O)[C@H]1O [Lobetyolin],0.048
10,O=C(OCC1=C[C@@H](O)[C@@H]2C=CO[C@@H](O[C@@H]3O[C@H](CO)[C@@H](O)[C@H](O)[C@H]3O)[C@H]12)c1ccc(O)cc1 [Agnuside],-0.062
11,O=Cc1ccc(CO)o1 [5-Hydroxymethylfurfural],-0.214
12,CC(C)[C@@H]1[C@H]2OC(=O)[C@@H]1[C@@H]1CC[C@@H]3CN(C)[C@H]2[C@@]31C [Dendrobine],0.165
13,COc1cc2ccc(=O)oc2cc1OC [Scoparone],0.0322
14,COc1cc2c(cc1O)CC[n+]1cc3c(OC)c(OC)ccc3cc1-2 [Jateorrhizine],-0.216
15,O=c1c(-c2ccc(O)c(O)c2)coc2c([C@@H]3O[C@H](CO)[C@@H](O)[C@H](O)[C@H]3O)c(O)ccc12 [3-Hydroxy Puerarin],-0.187
16,CC(=O)OC1CC23CC(C)(O)C(CCC2C(C)(O)C2C4OC4C(C)(C)C12O)C3O (configuration not stated) [Rhodojaponin Ii],-0.0128

row,SMILES,NHEJ repair efficiency (log10)
1,COc1c(O)cc2c(c1O)[C@@H]1O[C@H](CO)[C@@H](O)[C@H](O)[C@H]1OC2=O [Bergenin],0.0025
2,O=C(C=Cc1ccc(O)c(O)c1)O[C@H]1[C@H](O)C[C@](O)(C(=O)O)C[C@H]1OC(=O)C=Cc1ccc(O)c(O)c1 [Isochlorogenic acid C],0.118
3,C[C@H]1O[C@H](OC[C@H]2O[C@@H](Oc3c(-c4ccc(O)cc4)oc4cc(O)cc(O)c4c3=O)[C@H](O)[C@@H](O)[C@@H]2O)[C@@H](O)[C@@H](O)[C@@H]1O [Kaempferol-3-O-Rutinoside],0.0149
4,OC[C@H]1NC[C@H](O)[C@@H](O)[C@@H]1O [1-Deoxynojirimycin],0.0355
5,C[C@H](CCC(=O)O)[C@H]1CC[C@H]2[C@@H]3[C@H](O)C[C@@H]4C[C@H](O)CC[C@]4(C)[C@H]3C[C@H](O)[C@]12C [Cholic acid],-0.0347
6,O=Cc1ccc(O)cc1 [4-Hydroxybenzaldehyde],0.0829
7,"O=C1c2cccc(O)c2C(=O)c2c(O)cccc21 [1,8-Dihydroxyanthraquinone]",-0.286
8,OC[C@H]1O[C@@H](Oc2ccc(O)cc2)[C@H](O)[C@@H](O)[C@@H]1O [Arbutin],-0.0725
9,O=c1cc(-c2ccc(O)cc2)oc2c([C@@H]3O[C@H](CO)[C@@H](O)[C@H](O)[C@H]3O)c(O)c([C@@H]3OC[C@H](O)[C@H](O)[C@H]3O)c(O)c12 [Isoschaftoside],-0.0804
10,CC1(C)CCC2(C(=O)OC3OC(CO)C(O)C(O)C3O)CCC3(C)C(=CCC4C5(C)CCC(OC6OC(C(=O)O)C(OC7OCC(O)C(OC8OC(CO)C(O)C(O)C8O)C7O)C(O)C6O)C(C)(C)C5CCC43C)C2C1 (configuration not stated) [Oleanoside A],-0.111
11,CC(C)=CCC[C@](C)(O[C@@H]1O[C@H](CO[C@@H]2OC[C@H](O)[C@H](O)[C@H]2O)[C@@H](O)[C@H](O)[C@H]1O)[C@H]1CC[C@]2(C)[C@@H]1[C@H](O)C[C@@H]1[C@@]3(C)CC[C@H](O[C@@H]4O[C@H](CO)[C@@H](O)[C@H](O)[C@H]4O[C@@H]4O[C@H](CO)[C@@H](O)[C@H](O)[C@H]4O)C(C)(C)[C@@H]3CC[C@]12C [Ginsenoside Rb2],0.0156
12,O=C(O)/C=C/C(=O)O [Fumaric Acid],0.0532
13,O=C(O)C1=CO[C@@H](O[C@@H]2O[C@H](CO)[C@@H](O)[C@H](O)[C@H]2O)[C@@H]2C(CO)=CC[C@H]12 [Geniposidic acid],-0.068
14,C=C1C(=O)O[C@@H]2/C=C(\C)CC/C=C(\C)CC[C@@H]12 [Costunolide],-0.04
15,C[C@@]12C[C@@]3(O)O[C@@H](O1)[C@]1(COC(=O)c4ccccc4)[C@H]3C[C@@]12O[C@@H]1O[C@H](CO)[C@@H](O)[C@H](O)[C@H]1O [Paeoniflorin],0.122
16,O=C(/C=C/c1ccc(O)c(O)c1)O[C@@H]1C[C@](O)(C(=O)O)C[C@@H](O)[C@H]1O [Chlorogenic Acid],0.0025
